# The list is not random: actives were taken first. Their share in the collection is about 1.2%.
# Eya2 inh – blocks the phosphatase activity of human Eya2; hit rate 0.006% among 330,000; recombinant Eya2, OMFP fluorescence dephosphorylation (OMFP is methylfluorescein phosphate); Potency, µM (titrated, usually from 76.9 µM), without a hit: top-dose activity, negative = inhibition, hits mostly inhibitors; AID 488837; also: potency is read from the fitted curve at half-maximal effect
#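 Eya2 (0.2 uM) preincubated 10 min at ambient with compound, then OMFP substrate added at 50 uM; 10 min reaction in 50 mM HEPES pH 7.5, 50 mM NaCl, 5 uM MgCl2, 0.05% BSA, 1 mM DTT. Fluorescence read at Ex 485/Em 525 nm.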
# CtBP-E1A blk – blocks the CtBP interaction with E1A | AID 651724 | AlphaScreen GST-E1A/His-CtBP binding, 1536-well; active compounds read low | hit rate 0.49% among 340,000 | activity change, % (concentration not given with the values); in the data active = activity change below about -65%; inconclusive = mostly about -30% to -63%
#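 Steps: dispense buffer (Tris pH 8.0, NaCl 300 mM, TCEP 1 mM, BSA, Tween 20); add 5X protein mix (GST-E1A, His-CtBP, 125 nM each); pin 23 nL compound; 2 h at 37 °C, dark; add 5X beads (50 ug/mL); 1 h; read.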
# Six1-Eya2 inh – blocks human Six1 binding to Eya2. Q15475+O00167. AlphaScreen GST-Six1/His-Eya2 binding, biochemical; active compounds read low. activity change, % (no concentration beside the values). hit rate 0.56% among 360,000. AID 651725; in the data active = activity change below about -65%; inconclusive = mostly about -30% to -63%
#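 Homogeneous AlphaScreen proximity assay pairing GST-Six1 with His-tagged Eya2 (added as 5X mix: 250 nM and 500 nM) in 50 mM Tris pH 8.0, 300 mM NaCl, 1 mM TCEP. Glutathione donor and nickel acceptor beads; 1 h, 37 °C, dark.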
# L3MBTL1 block – L3MBTL1 (human) inhibition; Potency, µM (series often up to 57.1 µM), inactives show at the highest dose activity, negative = inhibition, usual class: inhibitors; hit rate 0.66% among 230,000; AID 485360; AlphaScreen L3MBTL1–H3K9me1 peptide binding; Q9Y468; also: potency is read from the fitted curve at half-maximal effect; nearly all actives have a fitted effect of over 60% in size
# Target sequence (Q9Y468 whole entry, looked up): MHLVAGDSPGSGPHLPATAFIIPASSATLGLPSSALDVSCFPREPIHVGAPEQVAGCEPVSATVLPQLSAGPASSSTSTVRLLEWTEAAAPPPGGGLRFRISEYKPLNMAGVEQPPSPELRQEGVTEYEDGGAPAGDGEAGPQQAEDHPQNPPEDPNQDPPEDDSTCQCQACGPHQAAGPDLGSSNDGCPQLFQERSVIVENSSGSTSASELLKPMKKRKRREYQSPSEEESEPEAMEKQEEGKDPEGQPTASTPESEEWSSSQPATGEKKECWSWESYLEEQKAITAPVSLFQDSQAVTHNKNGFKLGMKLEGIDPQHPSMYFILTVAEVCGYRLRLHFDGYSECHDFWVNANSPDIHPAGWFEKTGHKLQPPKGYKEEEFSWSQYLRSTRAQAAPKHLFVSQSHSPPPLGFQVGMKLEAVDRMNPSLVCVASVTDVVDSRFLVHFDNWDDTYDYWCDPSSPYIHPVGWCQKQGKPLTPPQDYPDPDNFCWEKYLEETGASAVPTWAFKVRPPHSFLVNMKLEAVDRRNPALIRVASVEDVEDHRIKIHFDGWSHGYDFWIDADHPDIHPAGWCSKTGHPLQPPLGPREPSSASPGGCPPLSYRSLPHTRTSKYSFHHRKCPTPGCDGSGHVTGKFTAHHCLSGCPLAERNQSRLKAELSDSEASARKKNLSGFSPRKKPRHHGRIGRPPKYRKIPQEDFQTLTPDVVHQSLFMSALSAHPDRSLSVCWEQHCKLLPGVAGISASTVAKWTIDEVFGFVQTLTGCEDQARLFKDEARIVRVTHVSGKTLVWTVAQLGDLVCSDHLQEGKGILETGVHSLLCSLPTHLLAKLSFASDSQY
#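 Displacement of a biotinylated histone H3(1-15) peptide monomethylated at Lys9 (75 nM) from L3MBTL1 (50 nM) was measured by AlphaScreen after a 30 min room-temperature compound incubation; cefsulodin titration served as intraplate control.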
# uPA generation – blocks generation of uPA at the cell surface; Potency, µM (titrated, usually from 38.3 µM), for inactives: at the highest dose activity change, negative = inhibition, actives largely listed as inhibitors; hit rate 0.31% among 330,000; AID 540303; cell surface uPA generation assay, qHTS; active = well fitted inhibition curve with a large enough effect; inconclusive = small, poorly fitted or top-dose-only effect; inactive = no such curve, though single readings can be large or run the other way; tested in mouse RAW 264.7 cells; also: potency is read from the fitted curve at half-maximal effect; nearly all actives have a fitted effect of over 55% in size
# USP2a inh – USP2a (human) protease inhibition | O75604 | USP2 core, Ub-CHOP2 coupled fluorogenic reporter, 485/531 | Potency, µM (titrated, usually from 38.3 µM), inactives show at the top dose activity change, negative = inhibition, hits mostly inhibitors | hit rate 0.01% among 330,000 | AID 463254;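 also: potency is read from the fitted curve at half-maximal effect; plate controls were DMSO wells for no effect and full inhibition by NEM control for full effect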
#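 Cell-free coupled assay: 10nM USP2 core preincubated 30min RT with compound in Tris-HCl pH 8.0/CaCl2/CHAPS buffer, then 25nM Ub-CHOP2 and 25nM reporter substrate; fluorescence (Ex 485/Em 531) read after 60min RT, normalized to NEM inhibition, concentration-response curves fitted.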
# * marks the source's active call; other numbers are inactive results; ? = inconclusive; nt = not tested or not shown; [ ] = another dose, or the depositor's remark. Unless noted, calls follow the shape of the dose curve; as a rule, active = well fitted curve in the direction sought with a large enough effect; inconclusive = small, poorly fitted or top-dose-only effect, or another doubt; inactive = no such curve, though single readings can be large; an effect the other way counts as inactive or inconclusive. Unless noted, % is scaled to controls: 0 for no effect and ±100 for the full control effect.
SMILES,Eya2 inh,CtBP-E1A blk,Six1-Eya2 inh,L3MBTL1 block,uPA generation,USP2a inh
CCOC(=O)COc1cccc2c(=O)n(CC(=O)NCc3ccc(F)cc3)ccc12,?,nt,2,nt,0.056µM*,0%
c1ccc2c(c1)oc1c(NCCCn3ccnc3)ncnc12,-1%,-1,-12,4%,9%,5%
CCOc1cccc(/C=N/NC(=O)c2ccc3c(c2)OCCO3)c1O,1%,-87*,?,nt,0%,0%
O=C(N/N=C/c1ccccn1)c1ccc(Br)o1,1%,-75*,-66*,9%,-7%,2%
CCN1/C(=C/c2ccc3cc(C)ccc3[n+]2C)Sc2ccc3sccc3c21,1%,nt,-16,-23%,10µM*,0%
CCOC(=O)COc1cccc2c(=O)n(CC(N)=O)ccc12,2%,-3,3,nt,0%,1%
COC(=O)N/N=C/c1ccc(OC(=O)/C=C/c2ccco2)cc1,18%,-71*,?,-9%,-1%,1%
COc1ccnc(CSC(N)=Nc2cccc(C(F)(F)F)c2)c1,8%,-7,-67*,?,4%,3%
O=C(NCCc1ccccc1)C(c1ccccc1F)N(C(=O)c1csnn1)C1CC1 (centres undefined),-12%,5,8,nt,0%,2%
COc1cc(C2/C(=C(\O)c3ccc4c(c3)CC(C)O4)C(=O)C(=O)N2CCCn2ccnc2)cc(OC)c1OC (centres undefined),-4%,6,4,nt,6%,-2%
O=C(Nc1nc(-c2ccco2)c(-c2ccco2)s1)C1CCC1,-2%,-14,-27,?,-1%,0%
COC(C/C=C/C(=O)[C@H](C)OCc1ccccc1)OC,nt,5,7,nt,11µM*,nt
Cn1nc(C(=O)Nc2sc3c(c2C#N)CCCC3)ccc1=O,-5%,-1,-5,nt,3%,2%
CCC1=NN(C(=O)c2ccc(C)cc2)C(O)(c2ccc(Br)cc2)C1 (centres undefined),-21%,-3,-5,-13%,8%,-1%
CCc1cc(=O)[nH]c(-n2[nH]c(-c3ccccc3)cc2=O)n1,3%,-10,-7,23%,-2%,-1%
COc1cc(CNc2ccc(N3CCOCC3)cc2)cc(Br)c1OC,-7%,nt,?,-15%[11.4 µM],2%,-2%
Cc1ccc(Nc2nc(-c3sc(N)nc3C)cs2)cc1,-16%,nt,-2,-9%,-23%,-14%
CCN(CC)CCCNc1oc(/C=C/c2ccccc2)nc1C#N,5%,-7,2,nt,-3%,-8%
NC(c1ccccc1)c1csc(Nc2ccc(C(=O)NCCCO)cn2)n1 (centres undefined),nt,-85*,-83*,nt,nt,nt
Nc1nc(=S)c2ncn([C@@H]3O[C@H](CO)[C@@H](O)[C@H]3O)c2[nH]1,9%,2,2,-1%,?,0%
O=c1nc2c(O)cccn2c2c1c(=O)[nH]c1ccccc12,2%,4,-83*,-11%,-1%,20%
COc1cc(OC)c2c(-c3cccc(-c4cccc(C)c4)c3)cc(=O)oc2c1,-5%,0,0,4%,3.2µM*,0%
CC(C)(C)OC(=O)NCCC(=O)N/N=C/c1ccc2ncccc2c1,8%,-20,?,nt,0%,10%
O=C(OC1CCCCC1)c1ccc2c(c1)C1C=CCC1C(C(=O)O)N2 (centres undefined),5%,nt,nt,3.2µM*,nt,-1%
Nc1nc2ccccc2n1C(=O)c1ccccc1,0%,nt,-6,15%,2.8µM*,-1%
SMILES,Eya2 inh,CtBP-E1A blk,Six1-Eya2 inh,L3MBTL1 block,uPA generation,USP2a inh
O=C1c2cccc3cccc(c23)C(=O)N1CC1CCN(CC(O)COCc2ccc3c(c2)OCO3)CC1 (centres undefined),-5%,9,-11,4µM*,-11%,2%
CN(C)c1cc(-c2ccccc2)nc(-c2ccccc2)n1,-11%,10,1,0%[2.29 µM],3%,1%
C/C(=N\NC(=O)c1cc(C)nc2ccccc12)c1ccccn1,-11%,-92*,-89*,28µM*,?,0%
Cc1c(C(=O)NNC(=S)Nc2cccc(Cl)c2)nnn1-c1ccccc1,2%,-2,-85*,?,-2%,2%
Cc1cc(NC(=O)CSCC(=O)Nc2nc3c(C)cccc3s2)no1,-15%,-5,1,-6%,13%,3%
O=c1cc(CO)oc(CN2CCCC2)c1O,10%,7,-2,-15%,-8%,1%
O=C(N/N=C/C(Br)=C\c1ccccc1)c1ccc2nc[nH]c2c1,-5%,-77*,-20,-12%,-9%,-1%
Cc1ccc(S(=O)(=O)N2[C@@H](c3ccccc3)C(C(=O)O)=CC[C@H]2c2ccc(Cl)c(Cl)c2)cc1,-1%,nt,-9,3%,-5%,-2%
O=C(NCc1ccco1)C1CCN(S(=O)(=O)c2cccc([N+](=O)[O-])c2)CC1,-10%,3,3,nt,-2%,5%
COc1cccc(/C=N/NC(=O)CNC(=O)c2ccco2)c1O,15%,?,-84*,4%,?,2%
Cc1oc(C)c2c(=O)ccc3c(c12)OC(N)=C(C#N)C3c1ccccc1 (centres undefined),-31%,-13,-16,-19%,-7%,3%
O=C1N/C(=C/c2cccn2-c2ccc(F)cc2)C(=O)N1Cc1ccccc1F,2%,-6,0,0%,2%,3%
COc1cnc(-c2ccccn2)nc1Oc1cccc(C(F)(F)F)c1,2%,nt,nt,nt,nt,0%
CCOc1cc(C=NNC(=O)c2cccc(S(=O)(=O)N3CCCC3)c2)ccc1O,7%,nt,-66*,4%,13%,1%
COc1cc2oc3ccc(C#Cc4ccc(N)cc4)cc3c(=O)c2cc1OC,nt,-5,7,nt,-13%,nt
CNC(C)C(=O)NC(C(=O)NC(C)C(=O)NNc1ccccc1)C(C)C (centres undefined),nt,5,6,nt,nt,nt
CC(C)n1c(O)c(N=NC(=O)c2ccccc2NS(=O)(=O)c2cccs2)c2ccccc21,2%,nt,-86*,1%,14%,2%
COc1cc(NS(=O)(=O)c2ccc(-c3ccc(=O)[nH]n3)o2)cc(OC)c1OC,9%,-21,-11,nt,3%,3%
OCC[C@H]1C[C@H](O)[C@@H](O)[C@@]2(Cc3ccccc3O2)O1,-31%,5,2,-1%,-3%,1%
CCCC(=O)NC(c1ccc(OC)c(OC)c1)c1cc(Cl)c2cccnc2c1O (centres undefined),7%,-79*,-72*,9%,-10%,-4%
CCOc1cc(/C=N/NC(=O)c2cccs2)cc([N+](=O)[O-])c1O,-19%,nt,-87*,-3%,4%,0%
COc1ccc2c(c1)N(C)/C(=C/c1cccc[n+]1C)S2,10%,-6,-4,nt,7.9µM*,0%
